Source: PubChem
HIV RNase H inh: inhibitors of HIV-1 reverse transcriptase RNase H; RT-RNase H RNA/DNA duplex cleavage, fluorescence; inhibition, % at 10 µM; P04585; 1.9% of 65,000 active; in the data active = inhibition above about 50%
Each line names hits and unclear results; the compound was inactive in the other large screens. Shown is part of a subset that was picked to be rich in hits.

Cc1cc(C)nc(SCC(=O)Nc2ccc(N3CCOCC3)cc2)n1	none
CC(C)CC(C(=O)Nc1oc(-c2ccco2)c(-c2ccco2)c1C#N)N1C(=O)c2ccccc2C1=O (configuration not stated)	HIV RNase H inh 62
Cc1cc(NC(=O)c2cc(-c3ccc4c(c3)OCO4)on2)n(-c2ccccc2)n1	HIV RNase H inh 55
CC1Oc2ccccc2N(Cc2ccccc2Cl)C1=O (configuration not stated)	none
COc1ccc(/C(O)=C2\C(=O)C(=O)N(c3cc(C)on3)C2c2ccccc2OC)cc1C (configuration not stated)	none
C=CCn1c(SCC(=O)Nc2nccs2)nnc1-c1cc2cccc(OC)c2o1	HIV RNase H inh 53
O=C(Nc1cccc(-c2cnc3ccccc3n2)c1)c1ccco1	none
Clc1cccc2sc(N3CCN(c4ccccc4)CC3)nc12	none
c1ccc(OCc2nn3c(-c4ccco4)nnc3s2)cc1	none
Cc1cc(NS(=O)(=O)c2ccc(N)cc2)no1	none
CCOC(=O)CN1C(=O)CSc2ccccc21	none
Cc1cc(=O)oc2ccc(OCC(=O)N(Cc3ccc(F)cc3)Cc3ccco3)cc12	none
CCOC(=O)c1cc(OC(=O)c2cccs2)n(-c2ccccc2)n1	HIV RNase H inh 50
CCCCc1nc2ccccc2c(=O)n1NC(=O)c1c(O)c2c(n(CC(C)C)c1=O)CCCC2	HIV RNase H inh 52
COc1ccc(C(=O)CN2C(=O)C(C)(C)Oc3ccc(C(=O)N4CCCCCC4)cc32)cc1	none
COC(=O)c1sc2ccccc2c1N	HIV RNase H inh 54
COc1ccccc1N1C(=O)CC(Sc2nc(C)cc(C)n2)C1=O (configuration not stated)	none
Cc1nn(-c2ccccc2)c2c1C1(C(=O)N(C(C)C)c3ccccc31)C(C#N)=C(N)O2 (configuration not stated)	none
Cc1cc(/C=N/n2cnnc2)c(C)n1-c1cc(Cl)ccc1Cl	none
CCOC(=O)c1c(C)n(C)c2c(C)cc(O)c(OC(C)=O)c12	none
CC(C1CC1)N(C(=O)NC1CCS(=O)(=O)C1)c1ccccc1 (configuration not stated)	none
N#CC1=C(N)OC2=C(C(=O)CCC2)C1Cc1ccccc1 (configuration not stated)	none
O=C1CCC(C(=O)O)(c2ccccc2)C1 (configuration not stated)	none
COc1ccc(C(=O)Nc2ccccc2)cc1S(=O)(=O)Nc1cc(C)on1	none
O=C(CCCCCn1c(=S)[nH]c2cc3c(cc2c1=O)OCO3)N1CCN(Cc2ccccc2)CC1	HIV RNase H inh 68
CC(=O)/C(CN1CCCCC1)=N\O	none
O=C(Cc1c(O)c2ccccc2[nH]c1=O)OC1CCCCC1	none
CCOc1ccc(S(=O)(=O)n2nnc3ccccc32)cc1C(C)C	none
Cc1ccc(Cn2c(=S)[nH]c3ccc(N4CCOCC4)cc3c2=O)o1	HIV RNase H inh 64
Cc1cc(Cl)c(S(=O)(=O)NC2CCCCC2)cc1OCC(=O)Nc1nncs1	none
COC(=O)c1sc(N2C(=O)C(O)=C(C(=O)c3ccc(C)o3)C2c2ccc(F)cc2)nc1C (configuration not stated)	none
CC(=O)Nc1nc(C)c(S(N)(=O)=O)s1	none
COc1ccc(CC(=O)Nc2c3c(nn2-c2cccc(C)c2C)CS(=O)C3)cc1OC (configuration not stated)	none
COc1ccc(CCNC(=O)COC(=O)c2ccco2)cc1OC	none
CCn1c(COc2ccc3c(c2)CCCC3)nnc1SCC(=O)Nc1nccs1	HIV RNase H inh 62
COC(=O)c1sc2ccccc2c1NC(=O)c1cccs1	none
CCOC(=O)N1CCN(C(=O)CN(c2ccc(Cl)c(C(F)(F)F)c2)S(C)(=O)=O)CC1	none
CCCN1C(=O)c2ccc(C(=O)NC3CCCCC3)cc2C1=O	none
O=C(c1ccc2nc(-c3ccco3)c(-c3ccco3)nc2c1)N1CCN(c2ccccc2)CC1	HIV RNase H inh 76
CCOC(=O)c1nn(-c2ccc(OC)cc2)c(=O)c2c(NC(=O)c3ccco3)scc12	none
CCS(=O)(=O)Nc1ccc(-c2ccc(NS(=O)(=O)CC)c(OC)c2)cc1OC	none
O=C(CSc1ccc(Cl)cc1)N1CCOCC1	none
Cc1cc(NC(=O)C2(c3ccccc3)CCCC2)no1	none
CCOC(=O)c1nn(-c2ccc(OC)cc2)c(=O)c2c(N)scc12	HIV RNase H inh 75
CCOC(=O)N1CCC(N2C(=O)c3ccccc3C2=O)CC1	none
Cc1ccc2c(CC(=O)N3CCN(S(=O)(=O)c4ccc5c(c4)OCCO5)CC3)coc2c1	none
O=C(NC1CCSC1=O)c1cccc(C(=O)NC2CCSC2=O)c1 (configuration not stated)	none
CC1CCCCN1C(=O)C12CCC(C)(/C(=N/O)C1)C2(C)C (configuration not stated)	none
CCOC(=O)c1c(-c2ccccc2)oc2ccc(O)c(CN3CCOCC3)c12	none
Cc1cc(C(N)=O)c2cc(Br)ccc2n1	none
Cc1ccc(Oc2ccc(NC(=O)c3ccco3)cc2)cc1	none
CCOC(=O)N1CCN(c2cc3[nH]c(=S)[nH]c3cc2F)CC1	HIV RNase H inh 61
COc1ccc(Oc2nc(Oc3ccc(OC)cc3)nc(Oc3ccc(OC)cc3)n2)cc1	HIV RNase H inh 57
COc1ccc(-n2c(=O)c3c4c(sc3n3c(C)nnc23)CCCC4)cc1	none
COc1ccccc1CC(=O)Nc1ccc(O)cc1C(=O)O	none
Cc1sc2ncnc(Sc3nnc4sc5ccccc5n34)c2c1C	none
COC(=O)CSc1nnc(-c2ccccc2OC)o1	none
COc1ccc(-c2ccc(C(=S)N3CCN(C(C)=O)CC3)o2)cc1	none
COc1ccc(-n2nnnc2SCC(=O)c2cccc(OC)c2)cc1	none
CCCS(=O)(=O)N1CCC(C(=O)NCc2ccccc2Cl)CC1	none
CC1(C)NC(=O)N(CC(O)CN2CCCCC2)C1=O (configuration not stated)	none
COc1cc2c(cc1OC)C(c1cc(OC)c(OC)c(OC)c1)NCC2 (configuration not stated)	none
CCn1c(SCC(=O)Nc2nccs2)nnc1-c1ccc(C)cc1	none
O=C(Nc1ccc2nc(-c3ccc(Br)o3)[nH]c2c1)c1ccco1	HIV RNase H inh 55
Clc1ccc(Cl)c(-c2nn3c(Cn4cnc5ccccc54)nnc3s2)c1	none
COc1ccc(N2CCN(S(=O)(=O)c3ccc(C(=O)NCc4ccco4)cc3)CC2)cc1	none
Cc1cc(-n2c(SCCC#N)nnc2-c2cccnc2)ccc1Cl	none
COC(=O)CN1C(=O)C(O)(CC(=O)c2ccc(C)o2)c2ccccc21 (configuration not stated)	none
Cc1cc(NC(=O)CSc2nnnn2Cc2ccccc2)no1	none
OC1(c2cccc(C(F)(F)F)c2)CCN(c2ncnc3c2[nH]c2ccc(F)cc23)CC1	none
CCCS(=O)(=O)c1nnnn1-c1cccc(OC)c1	HIV RNase H inh 55
CN(CCNC(=O)c1ccc(N2CCCC2=O)cc1)CCc1ccccc1	none
COCCCn1c(C2CCCCC2)nc2oc3cc(OC)ccc3c(=O)c2c1=O	none
CCOC(=O)c1cnn2c(C(F)(F)F)cc(-c3ccco3)nc12	none
O=C(Nc1cccc(-c2nc3ccccc3[nH]2)c1)c1cccc(NC(=O)c2ccco2)c1	HIV RNase H inh 64
S=C1SCN(Cc2ccccn2)CN1Cc1ccco1	HIV RNase H inh 52
Cc1nc2c(c(=O)n1CC1CCCO1)c1nc3ccccc3nc1n2CCC(C)C (configuration not stated)	none
CN(C(=O)c1ccc(Cl)cc1)C1=CCCCC1CCC#N (configuration not stated)	none
COc1ccc(-c2ccc(-c3noc(-c4ccccc4F)n3)c(OC)n2)cc1	HIV RNase H inh 54
CC(C)(C)NC(=O)CC(CC(=O)O)c1ccccc1 (configuration not stated)	none
CN(CCc1ccccn1)Cc1ccc(Cl)cc1Cl	none
CCOC(=O)Cn1nnnc1C(CC)N(Cc1cccs1)Cc1cc2ccc(OC)cc2[nH]c1=O (configuration not stated)	none
COc1nc(C#N)nc(N(C)C)n1	none
c1ccc(OCc2nn3c(Cn4cnc5ccccc54)nnc3s2)cc1	none
